Screening data: PubChem BioAssay, National Center for Advancing Translational Sciences (NCATS)
Hits are enriched below; roughly 1.8% of the tested compounds scored in any of these assays.
TRPML1 agonist – qHTS for Agonists of the Human Mucolipin Transient Receptor Potential 1 (TRPML1); AID 624414, 2012; Mucolipin-1 (Homo sapiens), Q9GZU1; activation, % (concentration not given with the values); actives 0.12% (n = 410,000); TRPML1-expressing cells, Ca2+ dye fluorescence, FDSS; in the data active means activation above about 50%; inconclusive means mostly about 30% to 49%; further: 0% is about no effect
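Kinetic FDSS Ca2+ read in Tet-induced TRPML1-DL cells (ABD Ca8 dye plus quencher, 45-90 min RT loading): baseline, then compound, then 110 s agonist window; EC80 agonist 54-4 at 4uM final added afterwards for a 110 s antagonist window.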
GLP-1R agonist – qHTS of GLP-1 Receptor Agonists; Potency, µM (titrated, usually from 45.6 µM), for the others: top-dose activation, actives largely listed as activators; Glucagon-like peptide 1 receptor (Homo sapiens), P43220; actives 0.007% (n = 380,000); HEK293 GLP-1R CRE-luciferase, luminescence, 4-6 h; cells express a hypersensitive GLP-1R form; AID 624172, 2012; further: potency means the concentration at half of the fitted maximal effect; % of control where 0% means no effect
Target sequence (P43220 whole entry, looked up): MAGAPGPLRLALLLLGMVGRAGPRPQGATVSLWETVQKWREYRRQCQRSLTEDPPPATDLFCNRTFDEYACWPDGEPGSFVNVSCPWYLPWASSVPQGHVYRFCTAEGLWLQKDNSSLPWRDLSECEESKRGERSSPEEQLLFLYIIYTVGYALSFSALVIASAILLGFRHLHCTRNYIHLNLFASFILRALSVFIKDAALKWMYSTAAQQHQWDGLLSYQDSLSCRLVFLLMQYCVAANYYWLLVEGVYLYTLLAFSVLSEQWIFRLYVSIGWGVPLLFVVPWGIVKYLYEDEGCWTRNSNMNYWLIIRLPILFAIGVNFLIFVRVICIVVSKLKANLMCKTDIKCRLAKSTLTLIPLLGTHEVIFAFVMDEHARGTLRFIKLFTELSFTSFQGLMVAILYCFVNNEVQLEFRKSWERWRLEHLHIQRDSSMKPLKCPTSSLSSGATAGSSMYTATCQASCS
HEK293 tox – qHTS of GLP-1 Receptor Inverse Agonists: Cytotox Screen; actives 0.13% (n = 410,000); HEK293 cAMP-luciferase reporter cells, luminescence, 24 h; Potency, µM (titrated, usually from 38.3 µM), for the others: at the top dose activity change, negative = inhibition, usual class: inhibitors;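 further: loss of luciferase light is scored as toxicity; potency means the concentration at half of the fitted maximal effect; on the % scale 0 is the no-effect control and ±100 the full control effect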
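Compound-treated cells are incubated 24 hr at 37 deg C under 5% CO2 after a 12 hour attachment period, then luciferase detection reagent is added and luminescence is measured following 12 min at room temperature; lowered signal indicates toxicity.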
GLP1R inv ag – qHTS of GLP-1 Receptor Inverse Agonists (Inhibition Mode) | Glucagon-like peptide 1 receptor (Homo sapiens), P43220 | HEK293 GLP-1R CRE-luciferase, luminescence, 24 h; GLP-1R form is constitutively active | Potency, µM (doses to about 38.3 µM), for inactives: at the top dose activity change, negative = inhibition, most hits filed as inhibitors | actives 1.6% (n = 410,000); further: potency means the concentration at half of the fitted maximal effect; on the % scale 0 is the no-effect control and ±100 the full control effect; nearly all actives have a fitted effect of over 55% in size
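Using stably transfected HEK293 (constitutively active GLP-1R, cAMP-luciferase reporter), compounds were incubated 24 hr and luciferase measured by luminescence.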
TRPML1 inh – qHTS for Inhibitors of the Human Mucolipin Transient Receptor Potential 1 (TRPML1); Mucolipin-1 (Homo sapiens), Q9GZU1; TRPML1-inducible cells, Ca2+ dye fluorescence, FDSS; stronger effect = lower value; inhibition of EC80 agonist-evoked calcium signal; activity change, negative = inhibition, % (test concentration not listed); actives 0.02% (n = 390,000); in the data active means activity change below about -50%; inconclusive means between about -30% and that limit;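 further: stimulus is agonist 54-4 at its EC80 concentration; on the % scale 0 is the no-effect control and ±100 the full control effect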
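Tet-induced TRPML1-DL cells loaded with Ca8 no-wash calcium dye were read kinetically on FDSS. Compound addition was followed by EC80 agonist 54-4 (4 uM final); inhibition was read over 110 s.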
* hit, by the source's call; ? = inconclusive; nt = no result given; [ ] = another dose, or the depositor's remark. Unless noted, the call rests on the fitted dose curve; in most records, active means well fitted curve in the direction sought with a large enough effect; inconclusive means small, poorly fitted or top-dose-only effect, or another doubt; inactive means no such curve, though single readings can be large; an effect the other way counts as inactive or inconclusive.

SMILES	TRPML1 agonist	GLP-1R agonist	HEK293 tox	GLP1R inv ag	TRPML1 inh
CC1(C)CC(NC(=O)c2cccc(S(=O)(=O)N(Cc3ccccc3)c3ccccc3)c2)CC(C)(C)N1	0	-29%	?	?	34
S=C(NCc1ccccn1)Nc1ccc(Cl)cc1	0	6%	?	?	79
CC1(C(=O)NCc2ccco2)Cc2c(-c3cccc(C(F)(F)F)c3)ccnc2O1 (configuration not stated)	-1	16%	?	2.2µM*	nt
CCC1CCCCN1CCCNC(=O)c1cn(CC)c2ccc(S(=O)(=O)N3CCc4ccccc4C3)cc2c1=O (configuration not stated)	0	11%	-7%	?	-20
CCN1CCN(c2cc(C)c3cc(NC(=S)N4CCOCC4)ccc3n2)CC1	0	2%	?	?	-8
O=C1OCCN1C(=O)[C@H]1[C@H](c2ccc([N+](=O)[O-])cc2)C(c2ccc(F)cc2)=NN1c1ccccc1	-1	0%	-11%	?	-3
COc1ccc(S(=O)(=O)NCCc2csc3nc(-c4cccc(C)c4)nn23)cc1F	5	nt	2%	5%	-6
O=C(Cn1nc(Cc2cccnc2)c2ccccc2c1=O)Nc1ccc(F)c(Cl)c1	0	nt	-7%	-14%	-5
CN(C)c1ccc(/C=C/C(=O)c2cccnc2)cc1	115*	12%	10%	-22%	-25
CCOc1cc(C(=O)NCCc2csc(-c3ccc(C)cc3)n2)cc(OCC)c1OCC	19	nt	2%	-2%	?
CC(C)(C)[C@@H]1CCC(=O)N(CC[C@H](Sc2ccccc2)c2ccccc2)CC1	2	2%	?	4.5µM*	51
Cc1ccc(-n2ncc3c(NCCCOC(C)C)ncnc32)c(C)c1	0	1%	13%	2.5µM*	23
COc1ccc(CC2(CO)CCN(Cc3cc4ccccc4o3)CC2)cc1	0	25%	-3%	10µM*	13
CCC(/C=C1\Sc2ccc(OC)cc2N1CCO)=C\c1sc2ccc(OC)cc2[n+]1CCO	1	3%	-18%	10µM*	1
COc1ccc(C(=O)Nc2cc(-c3cccc(C)c3)nn2-c2ccccc2)cc1	0	nt	7%	?	-12
COc1cc(/C=C(\C#N)C(=O)NCC2CCCO2)ccc1OCCC(C)C (configuration not stated)	52*	23%	3%	?	-19
Cc1onc(-c2ccccc2Cl)c1C(=O)Oc1cccc2cccnc12	2	7%	?	13µM*	-9
Cc1cc2cc(CN(CCN(C)C)C(=S)NCc3ccco3)c(=O)[nH]c2cc1C	1	16%	-8%	?	-20
COc1cccc(CCN2CCC(CNS(=O)(=O)c3cc(-c4cc(C)no4)ccc3C)CC2)c1	6	-9%	?	4.5µM*	10
COc1ccc2c(c1)CCc1c(C(=O)Nc3c(C)nn(Cc4ccc(C)cc4)c3C)noc1-2	3	nt	-9%	-5%	-19
CCCCNC(=O)[C@@H]1CC=C[C@@H]2CCN(CCCC)C(=O)[C@@H]21	-1	nt	nt	nt	nt
COc1ccc(OC)c(NC(=O)c2nc(S(=O)(=O)Cc3ccccc3F)ncc2Cl)c1	-1	nt	nt	nt	nt
OC(c1ccc2ccccc2c1)c1ncc(-c2ccc(C(F)(F)F)cc2)[nH]1 (configuration not stated)	0	-2%	-22%	10µM*	nt
CC1=CC(C)(C)N(C(=O)CN2C(=O)c3ccccc3C2=O)c2ccccc21	96*	6%	1%	-23%	-4
Oc1cccc2c(CC(O)c3c[nH]c4ccccc34)ccnc12 (configuration not stated)	0	nt	nt	nt	nt
SMILES	TRPML1 agonist	GLP-1R agonist	HEK293 tox	GLP1R inv ag	TRPML1 inh
CCCOc1ccc(Cn2c(=O)sc3ccccc32)cc1	3	nt	1%	?	-9
Cc1ccc(C(=O)C(C)OC(=O)C2CCN(c3ccc(C(F)(F)F)cn3)CC2)cc1 (configuration not stated)	3	10%	7%	10µM*	25
Cc1ccc(-c2cc(C(F)(F)F)n3nc(C(=O)Nc4ccc(Cl)c(C(F)(F)F)c4)cc3n2)cc1	-1	nt	-8%	-2%	-12
O=C(Cc1coc2cc3c(cc12)CCC3)NC1CCCCCCC1	1	0%	0%	?	9
COc1ccc(CCNC[C@H](O)COc2cccc(C)c2)cc1OC	nt	3%	nt	nt	nt
CCN(C(=O)c1cc2c(=O)oc3ccccc3c2s1)c1ccc(C)c(C)c1	-1	0%	2%	-1%	-3
Cc1ccc(N(C)S(=O)(=O)c2cccc(C(=O)NC3CC(C)(C)NC(C)(C)C3)c2)cc1	-1	0%	-2%	11µM*	7
COc1cc(NC(=O)[C@@H](NC(=O)N2CCn3c2nc2ccccc23)C(C)C)cc(OC)c1	-1	6%	?	10µM*	-4
CCc1ccc2nc(N(Cc3cccnc3)C(=O)Cc3ccccc3)sc2c1	2	nt	15%	-3%	8
CCOC(=O)c1c(C)oc2nc(C)nc(N(C)Cc3ccccc3)c12	3	nt	15%	?	51
CCOc1ccc(NC(=S)NC(=O)C2CCCC2)cc1	0	12%	0%	10µM*	-5
O=c1c2ccccc2nc(SCc2ccccc2)n1Cc1ccco1	2	9%	18%	11µM*	3
COc1ccc(C2/C=C\CN(C(=O)c3ccc(C)cc3)[C@H](Cc3ccccc3)C(=O)N2Cc2ccc(F)cc2)cc1 (some centres not stated)	3	0%	-8%	10µM*	15
S=C(NCc1ccccc1)NNc1ccccc1	0	1%	8.9µM*	10µM*	41
CCCCN(C(=O)c1cccc2c(=O)c(C)c(-c3ccccc3)oc12)c1ccccc1	3	-6%	-16%	10µM*	23
Cc1ccc(C)c(OCc2cc(C(=O)N3CCN(c4ccccc4C)CC3C)no2)c1 (configuration not stated)	1	-7%	8%	2.5µM*	14
O=C(c1ccccc1)C(Nc1cccc([N+](=O)[O-])c1)c1ccccc1 (configuration not stated)	0	21%	-2%	7.9µM*	-2
COc1cccc(/C=N/NC(=O)C(=O)N/N=C/c2cccc(OC)c2O)c1O	0	0%	1%	-7%	-19
Cc1cc(C)cc(-n2ncc3c2CCCC3NC(=O)c2cc(C)oc2C)c1 (configuration not stated)	2	0%	-8%	13µM*	3
C=CC[C@H](CC(=O)N(CCO)Cc1ccccc1)C(=O)N[C@H](C)COC(=O)[C@@H](CC=C)Cc1ccc(F)cc1	1	11%	3%	11µM*	3
O=C(NCc1ccccc1)c1ccc(C(=O)N(C2CCCCC2)C2CCCCC2)cc1	119*	4%	9%	-30%	?
C(=C\c1c[nH]c2ccccc12)/c1nccc2ccccc12	16	nt	nt	nt	nt
CCc1ccc(CN2CCc3nc(N4CCN(CC)CC4)ncc3C2)cc1	1	nt	-2%	5µM*	18
